Source: PubChem BioAssay AID504467 (National Center for Advancing Translational Sciences (NCATS), 2011)
In all, about 330,000 compounds went through this assay and about 7,700 (2.3%) were called active. Inconclusive results (about 26%) are left out. Calls follow the shape of the dose curve; as a rule, active = well fitted inhibition curve with a large enough effect; inconclusive = small, poorly fitted or top-dose-only effect, or effect the other way; inactive = flat fitted curve, though single readings scatter. The list comes from a sample in which actives are over-represented; it also holds similar structures and randomly drawn compounds. Entries that show only a call come without a potency.
Potency is read from the fitted curve at half-maximal effect.

Assay: qHTS screen for small molecules that inhibit ELG1-dependent DNA repair in human embryonic kidney (HEK293T) cells expressing luciferase-tagged ELG1; also: nearly all actives have a fitted effect of over 55% in size
Details: HEK293T ELG1-luciferase reporter, luminescence, 16 h, DNA damage induced by 5-fluorouridine; series mostly up to 46.1 µM
Method in brief: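 DMSO vehicle served as the neutral condition. Each well held 2,000 cells given 5-fluorouridine plus compound; after 16 hr at 37 °C/5% CO2, ONE-Glo was added and luciferase measured 30 min later.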
With `O=C(CCC(=O)c1cccs1)NCc1ccccc1` the Potency was “inactive”. In the case of `Cc1cccn2c(=O)c(/C=C(\C#N)C(N)=O)c(N3CCCCCC3)nc12`, the Potency is reported as “inactive”. With `Nc1cc(N)nc(SCC(=O)Nc2cccc(S(=O)(=O)N3CCCCC3)c2)n1` the Potency was “inactive”. With `COc1cc(-c2nc(S(=O)(=O)c3ccc(Cl)cc3)c(N(C)C)o2)cc(OC)c1OC` the Potency was 8.2 µM (active). In the case of `COc1ccc(-c2nc(CS(=O)(=O)CC(=O)NCc3cccc(Br)c3)c(C)o2)cc1`, the Potency is reported as “inactive”. For `O=C(c1cn(-c2ccccc2)nc1-c1cccnc1)N1CCCCC1`, the Potency was “inactive”. For `O=C(O[C@@H]1[C@H](Cc2ccccc2)NS(=O)(=O)[C@H]2C[C@@H]3C=C[C@]12O3)c1ccccc1Br`, the Potency was “inactive”. With `COc1ccc(C(CCN(Cc2ccc(OC)c(OC)c2)C(=O)CCl)c2ccccc2)cc1` (stereo not given) the Potency was 20.6 µM (active). With `Cc1nn(Cc2ccccc2)c(C)c1CNC(=O)c1ccc(F)c(S(=O)(=O)N2CCOCC2)c1` the Potency was “inactive”. In the case of `O=C(NCCCO)c1cc2c([nH]c3ccccc32)c(-c2ccc(F)cc2)n1`, the Potency is reported as 18.3 µM (active). With `Cc1cccc(S(=O)(=O)N2CN(CC3CCCO3)c3nc4ccccc4nc32)c1` (stereo not given) the Potency was “inactive”. With `COc1ccc(C2(c3ccc(OC)cc3)NC(=O)N(CC(=O)Nc3cc(C)on3)C2=O)cc1` the Potency was “inactive”. In the case of `COc1ccc(C(C(=O)NCC2CCCO2)N(C(=O)Cn2nnc3ccccc32)c2ccc(NC(C)=O)cc2)cc1OC` (stereo not given), the Potency is reported as “inactive”. With `CCCc1ccc(-c2c(C)sc(NC(=O)c3ccnn3C)c2C#N)cc1` the Potency was 18.4 µM (active). With `CC(C)(C)OC(=O)C[C@@H]1C/C=C\C[C@@H](CC(=O)N[C@H](CO)Cc2ccccc2)C(=O)NCCOC1=O` the Potency was “inactive”. With `CCCCn1c(N)c(N(CC(C)C)C(=O)c2ccc(-n3c(C)ccc3C)cc2)c(=O)[nH]c1=O` the Potency was “inactive”. For `COCCn1c(SCC(=O)Nc2ccc3c(c2)CCC3)nc2ccccc2c1=O`, the Potency was “inactive”. For `COc1ccc(OC)c(NC(=O)COC(=O)Cc2ccsc2)c1`, the Potency was “inactive”. For `C=CCC[C@@H](Cc1ccc(F)cc1)C(=O)O[C@H](CNC(=O)[C@H](CC=C)CC(=O)N(CCO)Cc1ccccc1)c1ccccc1`, the Potency was 20.6 µM (active). In the case of `Cc1ccc(OCC(=O)Nc2ccccc2C(=O)NC2CC2)cc1`, the Potency is reported as “inactive”. For `CC(NC(=O)COC(=O)c1ccc2ccccc2n1)c1ccccc1` (stereo not given), the Potency was “inactive”. With `Cc1cc(C)n2nc(C(=O)N3CCN(Cc4ccc5c(c4)OCO5)CC3)nc2n1` the Potency was “inactive”. With `COc1cccc(CN(C)C(=O)CC23CC4CC(CC(C4)C2)C3)c1OC` the Potency was “inactive”. For `CCCCC[C@@H]1C=C(C(=O)O)[C@H](c2ccc(C#N)cc2)N1S(=O)(=O)c1ccc(C)cc1`, the Potency was “inactive”. With `COc1ccc(C(C(=O)NC(C)(C)C)N(Cc2ccc(F)cc2)C(=O)CCC(=O)Nc2cc(C)on2)cc1` (stereo not given) the Potency was “inactive”. In the case of `C/C(Cl)=C\Cn1c(Nc2cccc(C)c2)nc2c1c(=O)n(C)c(=O)n2C`, the Potency is reported as 9.2 µM (active). With `CC1Oc2ccccc2N(Cc2cccnc2)C1=O` (stereo not given) the Potency was “inactive”. For `COc1cccc(CCNC(=O)c2cccc(NC(=O)C3=C(C)OCCS3)c2)c1`, the Potency was 20.6 µM (active). In the case of `CCCCC(C(=O)OCC(=O)c1ccc(OC)cc1)N1C(=O)c2ccccc2C1=O` (stereo not given), the Potency is reported as “inactive”. In the case of `CN(C)C(=O)CCc1ccc2c3c([nH]c2c1)[C@]1(CCC2CCCC2)[C@@H](C(=O)N2CCOCC2)C[C@H](CC(=O)NCc2ccco2)C(=O)N1CC3`, the Potency is reported as “inactive”. With `Cc1ccc(C(=O)NNC(=O)CSc2nnc3ccccn23)cc1` the Potency was “inactive”. In the case of `CCC(C)(C)n1nnnc1C(c1cccs1)N1CCN(c2nc3ccccc3s2)CC1` (stereo not given), the Potency is reported as 20.6 µM (active). With `Cc1cccc(Nc2ccccc2C(=O)NCc2ccco2)c1C` the Potency was “inactive”. With `COc1cc(OC)cc(C(=O)N[C@H](C(=O)NNC(=O)c2ccc(Br)cc2)C(C)C)c1` the Potency was “inactive”. In the case of `O=C(COC(=O)c1cccc(Cl)c1)NC(=O)NCc1ccccc1`, the Potency is reported as “inactive”. With `CCC(=O)Nc1ccc2c(c1)nc(CCN1CCN(c3ccccn3)CC1)n2C` the Potency was “inactive”. With `Cc1ccc(NC(=O)c2ccccn2)cc1S(=O)(=O)N1CCOCC1` the Potency was “inactive”. For `C=CCn1c(CSc2nc3ccccc3s2)nnc1SCC(=O)NCc1ccco1`, the Potency was “inactive”. With `O=S(=O)(c1ccc(F)cc1)N1CCN=C1SCc1cccc(F)c1` the Potency was “inactive”. With `O=C(Nc1nnc(C2=COCCO2)o1)c1ccc([N+](=O)[O-])s1` the Potency was “inactive”. In the case of `Cc1cccn2c(=O)c3cc(C(=O)NCC4CCCO4)c(=N)n(Cc4ccc(F)cc4)c3nc12` (stereo not given), the Potency is reported as “inactive”. With `O=C(COc1ccc([N+](=O)[O-])cc1Cl)Nc1ccc2[nH]c(=O)[nH]c2c1` the Potency was “inactive”. For `CCS(=O)(=O)Nc1ccc(C2=NN(S(=O)(=O)c3ccc(F)cc3)C(c3ccco3)C2)cc1` (stereo not given), the Potency was 20.6 µM (active). In the case of `CN(C)C1=NC[C@H](Cc2ccccc2)N1CCc1ccc(F)cc1`, the Potency is reported as “inactive”. For `Cc1c(C(=O)N2CCCC2)c(S(=O)(=O)NCC(C)c2ccccc2)c(C)n1C` (stereo not given), the Potency was “inactive”. In the case of `COc1ccc(C)cc1NC(=O)CCC(=O)Nc1nnc(C(F)(F)F)s1`, the Potency is reported as “inactive”. For `COc1cc(/C=N/NC(=O)c2cccnc2)ccc1OC(=O)c1cccc(Br)c1`, the Potency was “inactive”. In the case of `O=C(O)c1ccccc1-c1ccccc1C(=O)Nc1cccc2ccccc12`, the Potency is reported as “inactive”. For `CCOC(=O)C1=C(c2ccc(OC)cc2)C(=O)c2ccccc2C1=O`, the Potency was 2.91 µM (active). In the case of `O=C(COC(=O)c1ccccc1Cl)NC1CCCCCCC1`, the Potency is reported as “inactive”. For `COC(=O)c1cc(S(=O)(=O)N2CCN(c3cc(C)ccc3C)CC2)c[nH]1`, the Potency was “inactive”. In the case of `CN(c1ccccc1)S(=O)(=O)c1cccc(C(=O)NNC(=O)c2ccncc2)c1`, the Potency is reported as “inactive”. With `Cc1sc2ncn(CC(=O)NCCCC(=O)N(C)Cc3ccccc3)c(=O)c2c1C` the Potency was “inactive”. With `CN(CCNC(=O)c1cc2c(-c3ccccc3F)nn(C)c2s1)C1CCCCC1` the Potency was “inactive”. With `CCCCN1C(=O)C(C)=C(C)C1OCCc1ccc(OC)c(OC)c1` (stereo not given) the Potency was “inactive”. For `O=C(COc1ccc(F)cc1Br)NCC1COc2ccccc2O1` (stereo not given), the Potency was “inactive”. With `Cc1cnc(C(=O)N2CCCC(N3CCN(c4ccccc4F)CC3)C2)cn1` (stereo not given) the Potency was “inactive”. For `Cc1cc2occ(CC(=O)NNC(=O)c3ccccc3F)c2cc1C`, the Potency was “inactive”. With `C=C(C)C(=O)Nc1cccc(C(C)=O)c1` the Potency was “inactive”. For `CCOc1ccc(-n2c(O)c(/C=N/Nc3nc(C)cc(C)n3)c3ccccc3c2=O)cc1`, the Potency was 14.6 µM (active). For `CCn1c(Cc2ccc(OC)cc2)nnc1SCC(=O)Nc1ccc(N2CCOCC2)cc1`, the Potency was “inactive”. For `O=C(NCC1(N2CCCCC2)CCCCC1)c1ccc(NS(=O)(=O)c2ccc(F)cc2)cc1`, the Potency was “inactive”. With `CC1C(=O)C(C)C(c2ccc(O)cc2)NC1c1ccc(O)cc1` (stereo not given) the Potency was “inactive”. In the case of `CCN(CC(=O)Nc1ccc(S(=O)(=O)N2CCCC2)cc1)CC(=O)Nc1cccc(OC)c1`, the Potency is reported as “inactive”. In the case of `CCCN(CC(=O)Nc1ccccc1C)C(=O)c1ccc2[nH]c3c(c2c1)CC(C)CC3` (stereo not given), the Potency is reported as 9.2 µM (active). With `CCc1nn(CCCC(=O)Nc2ccc(C)cc2C)c(=O)c2cc3occc3n12` the Potency was “inactive”. With `CCN(CC)S(=O)(=O)c1ccc(N2CCOCC2)c(NC(=O)c2ccc(=O)n(C)n2)c1` the Potency was “inactive”. With `CCCCC(=O)Nc1nnc(S(=O)(=O)N(C)Cc2ccco2)s1` the Potency was “inactive”. For `COc1ccccc1CNC(=O)C1CCN(c2nc3ccccc3o2)CC1`, the Potency was “inactive”. In the case of `Cc1nc2ccccc2c(=O)n1-c1ccc(F)c(NC(=O)c2cccs2)c1`, the Potency is reported as “inactive”. With `COc1ccc(S(=O)(=O)N2CCOC23CCN(S(=O)(=O)c2ccc([N+](=O)[O-])cc2)CC3)cc1` the Potency was “inactive”. In the case of `COc1ccc(C(CNC(=O)c2ccc(S(=O)(=O)Nc3ccccc3C)cc2)N2CCOCC2)cc1` (stereo not given), the Potency is reported as “inactive”. In the case of `O=C(CSc1nc2[nH]ncc2c(=O)n1-c1ccccc1)N1CCCc2ccccc21`, the Potency is reported as “inactive”. With `CCc1nc(N2CCN(c3nc(C)cc(C)n3)CC2)c2oc3ccccc3c2n1` the Potency was “inactive”. For `COc1ccc(C(=O)Nc2ccccc2C(=O)NCc2ccco2)cc1`, the Potency was “inactive”. In the case of `COc1ccc(Nc2cc(=O)oc3ccccc23)cc1`, the Potency is reported as 4.61 µM (active). For `CCCCNC(=O)N(O)C1N(/N=C/c2ccccc2O)C(=S)SC1(C)C` (stereo not given), the Potency was “inactive”. With `CCC(=O)Nc1ccc(C(=O)Nc2ccc3c(c2)C(=O)N(CC2CCCO2)C3=O)cc1` (stereo not given) the Potency was “inactive”. With `CCn1c(SCC(=O)Nc2ccc(C)cc2)nc2nc3c(cc2c1=O)CCCC3` the Potency was 18.4 µM (active). For `CCOC(=O)CC1C(=O)NCCN1c1nc2c(C)cccn2c(=O)c1/C=C1\SC(=S)N(C(C)CC)C1=O` (stereo not given), the Potency was 20.6 µM (active). With `COc1ccccc1CN1CCN(C(c2ccccc2)c2ccccc2)CC1` the Potency was “inactive”. In the case of `CCOC(=O)c1ccc(N/C(=N/S(=O)(=O)c2ccccc2)c2ccccc2)cc1`, the Potency is reported as “inactive”. In the case of `CCN(CC)C(=O)c1sc(NC(=O)c2ccco2)c(C#N)c1C`, the Potency is reported as “inactive”. With `COc1cc2c(cc1OC)CN(C(=O)c1cc(=O)c3ccccc3o1)CC2` the Potency was 8.2 µM (active). For `COc1ccccc1NC(=O)C1=C(C)NC2=C(C(=O)CCC2)C1c1ccc(C)o1` (stereo not given), the Potency was “inactive”. With `COc1ccc(-c2nnc(SCC(=O)NC3CCCCC3)o2)cc1OC` the Potency was “inactive”. With `O=C(Nc1cccc(C(=O)NC2CC2)c1)c1ccc(F)c(S(=O)(=O)N2CCOCC2)c1` the Potency was “inactive”. In the case of `CC(C)(C)c1ccc(Oc2ccc(N)cc2)cc1`, the Potency is reported as 7.31 µM (active). In the case of `Cc1cc(C)c2[nH]c(=O)c(CN(Cc3ccccc3)C(=S)NCCCN(C)C)cc2c1`, the Potency is reported as “inactive”. With `O=C(N[C@H]1C/C=C\C(c2cccc(F)c2)N(Cc2ccccc2)C(=O)C1)OCC1c2ccccc2-c2ccccc21` (stereo not given in full) the Potency was “inactive”. For `CC(C)(C)NC(=O)C(c1ccc(Cl)cc1)N(CCO)C(=O)c1snc(C(N)=O)c1N` (stereo not given), the Potency was “inactive”. For `O=C1c2cccnc2C(Nc2ccc(S(=O)(=O)N3CCCCCC3)cc2)N1Cc1ccccc1` (stereo not given), the Potency was 8.2 µM (active). For `Cc1ccc(N(CC(=O)Nc2cccc(N(C)S(C)(=O)=O)c2)S(C)(=O)=O)cc1`, the Potency was 6.51 µM (active). In the case of `COc1ccc2c(c1OC)C(=O)OC2c1c(O)nc(SC)n(-c2ccccc2)c1=O` (stereo not given), the Potency is reported as “inactive”. For `CC(C)(C)OC(=O)C[C@H]1C/C=C\C[C@@H](CC(=O)N[C@H](CO)Cc2ccccc2)C(=O)NC[C@@H](c2ccccc2)OC1=O`, the Potency was “inactive”.
